Compounds without any hit were thinned out: in the full panel of roughly 83,000, 20% have a hit.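 Note: values are percent growth. 100 is the growth of untreated cells, values between 100 and 0 indicate rising inhibition; between -100 and 0 indicates cell death.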 Calls of active or inactive are those of the source. How the source made its calls: active means growth percent below 10; inactive means the rest.
Tests used:
Experiment in all cases: NCI-60 one-dose screen, 48 h (100 = growth as untreated, 0 = no growth, -100 = all killed)
Settings in all cases: 10 µM unless noted
HCT-15 colon = tested on: HCT-15 colon
HT29 colon = tested on: HT29 colon
SNB-75 CNS = tested on: SNB-75 CNS
SNB-19 CNS = tested on: SNB-19 CNS
U251 CNS = tested on: U251 CNS
PC-3 prostate = tested on: PC-3 prostate
SK-MEL-5 melanoma = tested on: SK-MEL-5 melanoma
UACC-62 melanoma = tested on: UACC-62 melanoma
LOX IMVI melanoma = tested on: LOX IMVI melanoma
SK-MEL-28 melanoma = tested on: SK-MEL-28 melanoma
SK-MEL-2 melanoma = tested on: SK-MEL-2 melanoma
EKVX NSCLC = tested on: EKVX NSCLC
SN12C renal = tested on: SN12C renal
UO-31 renal = tested on: UO-31 renal
TK-10 renal = tested on: TK-10 renal
ACHN renal = tested on: ACHN renal
CAKI-1 renal = tested on: CAKI-1 renal
A498 renal = tested on: A498 renal
CCRF-CEM leukemia = tested on: CCRF-CEM leukemia
MOLT-4 leukemia = tested on: MOLT-4 leukemia

Measured: growth

O=S(=O)(Nc1ccc(Cl)cc1)c1ccc(-c2cnc(C3CC3)o2)cc1
inactive: HCT-15 colon 27.9% | HT29 colon 15.4% | SNB-19 CNS 30% | U251 CNS 24.4% | PC-3 prostate 24.2% | SK-MEL-5 melanoma 15.2% | UACC-62 melanoma 17.3% | LOX IMVI melanoma 50.5% | SK-MEL-28 melanoma 61.4% | SK-MEL-2 melanoma 39.8% | EKVX NSCLC 47.9% | SN12C renal 36.4% | UO-31 renal 41.5% | TK-10 renal 54.2% | ACHN renal 35.4% | CAKI-1 renal 31.6% | CCRF-CEM leukemia 11.4% | MOLT-4 leukemia 14.2%
active: SNB-75 CNS -11.9% | A498 renal 0.162%

CC(=O)OCc1nc(C#N)c(N(C)C)o1
inactive: HCT-15 colon 88.6% | HT29 colon 99.2% | SNB-75 CNS 81.5% | SNB-19 CNS 95.9% | U251 CNS 95.5% | PC-3 prostate 104% | SK-MEL-5 melanoma 105% | UACC-62 melanoma 89.3% | LOX IMVI melanoma 99.2% | SK-MEL-28 melanoma 109% | SK-MEL-2 melanoma 88.8% | EKVX NSCLC 90.6% | SN12C renal 97.7% | UO-31 renal 89.9% | TK-10 renal 84.1% | ACHN renal 98% | CAKI-1 renal 92.7% | A498 renal 84.7% | CCRF-CEM leukemia 88.2% | MOLT-4 leukemia 97.1%

O=c1oc2c(cnc3ccccc32)cc1-c1ccsc1
inactive: HCT-15 colon 107% | HT29 colon 113% | SNB-75 CNS 89% | SNB-19 CNS 94.6% | U251 CNS 93.3% | PC-3 prostate 90.5% | SK-MEL-5 melanoma 96.8% | UACC-62 melanoma 94.8% | LOX IMVI melanoma 99.3% | SK-MEL-28 melanoma 106% | SK-MEL-2 melanoma 106% | EKVX NSCLC 95% | SN12C renal 95.1% | UO-31 renal 79.3% | TK-10 renal 123% | ACHN renal 93.9% | CAKI-1 renal 84.5% | A498 renal 107% | CCRF-CEM leukemia 94.6% | MOLT-4 leukemia 96%

CC1=C(C(=O)OC(C)C)C(c2ccc3c(c2)OCO3)NC(=S)N1 (stereo not given)
inactive: HCT-15 colon 100% | HT29 colon 103% | SNB-75 CNS 95.2% | SNB-19 CNS 95.4% | U251 CNS 102% | PC-3 prostate 86% | SK-MEL-5 melanoma 98.5% | UACC-62 melanoma 85.2% | LOX IMVI melanoma 97.3% | SK-MEL-28 melanoma 106% | SK-MEL-2 melanoma 102% | EKVX NSCLC 94.4% | SN12C renal 105% | UO-31 renal 84.5% | TK-10 renal 98.1% | ACHN renal 99.4% | CAKI-1 renal 93.8% | A498 renal 109% | CCRF-CEM leukemia 105% | MOLT-4 leukemia 110%

COC1=CC(c2ccc[nH]2)=N/C1=C\c1[nH]c(C)c(C(=O)OCc2ccccc2)c1C
active: HCT-15 colon -35.4% | HT29 colon -19.4% | SNB-75 CNS -21.4% | U251 CNS -47% | SK-MEL-5 melanoma -99.5% | UACC-62 melanoma -52.6% | LOX IMVI melanoma -90.6% | SK-MEL-28 melanoma -59.4% | SK-MEL-2 melanoma -63.1% | EKVX NSCLC -33.5% | SN12C renal -29.4% | UO-31 renal -87.9% | TK-10 renal -4.94% | ACHN renal -86.1% | CAKI-1 renal -40.7% | A498 renal -37.7% | MOLT-4 leukemia -7.67%
inactive: SNB-19 CNS 18.5% | PC-3 prostate 10.4% | CCRF-CEM leukemia 13.4%

O=C(Cn1cc(CN2C(=O)c3ccccc3S2(=O)=O)nn1)Nc1nc2ccccc2s1
inactive: HCT-15 colon 107% | HT29 colon 97.9% | SNB-75 CNS 81.2% | SNB-19 CNS 98.1% | U251 CNS 98.7% | PC-3 prostate 93.2% | SK-MEL-5 melanoma 104% | UACC-62 melanoma 97.5% | LOX IMVI melanoma 92.5% | SK-MEL-28 melanoma 106% | SK-MEL-2 melanoma 95.3% | EKVX NSCLC 105% | SN12C renal 105% | UO-31 renal 69.1% | TK-10 renal 97.5% | ACHN renal 90.5% | CAKI-1 renal 89.6% | A498 renal 108% | CCRF-CEM leukemia 113% | MOLT-4 leukemia 115%

CCNC(=O)c1[nH]cc(-c2ccccc2)c1-c1cc(OC)c2c(c1OC)OCO2
inactive: HCT-15 colon 103% | HT29 colon 112% | SNB-75 CNS 91.4% | SNB-19 CNS 98.6% | U251 CNS 103% | PC-3 prostate 93.1% | SK-MEL-5 melanoma 89.8% | UACC-62 melanoma 92.2% | LOX IMVI melanoma 95.1% | SK-MEL-28 melanoma 108% | SK-MEL-2 melanoma 99.9% | EKVX NSCLC 96.9% | SN12C renal 98.7% | UO-31 renal 76% | TK-10 renal 106% | ACHN renal 99.1% | CAKI-1 renal 74.7% | A498 renal 77.1% | CCRF-CEM leukemia 101% | MOLT-4 leukemia 98.9%

CS(=O)(=O)Nc1cc(-c2ccc3ncnc(Nc4c(Cl)ccc5c4OCO5)c3c2)cnc1Cl
inactive: ACHN renal 11.7% | CCRF-CEM leukemia 11.9%
active: HCT-15 colon -18% | HT29 colon -12.9% | SNB-75 CNS -19.5% | SNB-19 CNS -4.15% | U251 CNS -30.4% | PC-3 prostate 2.75% | SK-MEL-5 melanoma -93% | UACC-62 melanoma -52% | LOX IMVI melanoma -51.2% | SK-MEL-28 melanoma -6.42% | SK-MEL-2 melanoma -65.7% | EKVX NSCLC -34.1% | SN12C renal 9.89% | UO-31 renal -71.4% | TK-10 renal -59.4% | CAKI-1 renal -30.4% | A498 renal -65.3% | MOLT-4 leukemia -15.1%

O=C(Nn1c2c(sc1=NCc1ccccc1)C(=O)c1ccccc1C2=O)c1cc2ccc1CCc1ccc(cc1)CC2
inactive: HCT-15 colon 55.3% | HT29 colon 99.6% | SNB-75 CNS 33.9% | SNB-19 CNS 74.1% | U251 CNS 70.7% | PC-3 prostate 57.8% | SK-MEL-5 melanoma 51.3% | UACC-62 melanoma 66.4% | LOX IMVI melanoma 35.7% | SK-MEL-28 melanoma 91.4% | SK-MEL-2 melanoma 77.3% | EKVX NSCLC 88.4% | SN12C renal 61.8% | UO-31 renal 38.2% | TK-10 renal 124% | ACHN renal 42% | CAKI-1 renal 43.4% | A498 renal 86.7% | CCRF-CEM leukemia 40.8% | MOLT-4 leukemia 21%

C/C(Nc1ccc(Cl)c(Cl)c1)=C1\CCOC1=O
inactive: HCT-15 colon 84% | HT29 colon 84.8% | SNB-75 CNS 78.6% | SNB-19 CNS 106% | U251 CNS 91% | PC-3 prostate 86.8% | SK-MEL-5 melanoma 101% | UACC-62 melanoma 71.2% | LOX IMVI melanoma 67.6% | SK-MEL-28 melanoma 111% | SK-MEL-2 melanoma 97% | EKVX NSCLC 77.4% | SN12C renal 88.9% | UO-31 renal 84.3% | TK-10 renal 104% | ACHN renal 79.7% | CAKI-1 renal 57.7% | A498 renal 93.5% | CCRF-CEM leukemia 81.5% | MOLT-4 leukemia 80.9%

Cc1nnc(NC(=O)c2nc(S(=O)(=O)Cc3ccc(F)cc3)ncc2Cl)s1
inactive: HCT-15 colon 11.1% | HT29 colon 23.8% | SNB-75 CNS 79.3% | SNB-19 CNS 92.8% | U251 CNS 62.2% | PC-3 prostate 71.4% | SK-MEL-5 melanoma 98.9% | UACC-62 melanoma 19.8% | LOX IMVI melanoma 13.6% | SK-MEL-28 melanoma 50.5% | SK-MEL-2 melanoma 89.5% | EKVX NSCLC 90.5% | SN12C renal 64.7% | UO-31 renal 73.6% | TK-10 renal 79% | ACHN renal 96.5% | A498 renal 115% | MOLT-4 leukemia 11.3%
active: CAKI-1 renal -86.3% | CCRF-CEM leukemia -43.3%

O=C(O)c1[nH]c(=O)[nH]c(=O)c1[N+](=O)[O-]
inactive: HCT-15 colon 98.8% | HT29 colon 129% | SNB-75 CNS 93.4% | SNB-19 CNS 110% | U251 CNS 104% | PC-3 prostate 96.7% | SK-MEL-5 melanoma 110% | UACC-62 melanoma 106% | LOX IMVI melanoma 105% | SK-MEL-28 melanoma 121% | SK-MEL-2 melanoma 158% | EKVX NSCLC 119% | SN12C renal 108% | UO-31 renal 96.3% | TK-10 renal 119% | ACHN renal 102% | CAKI-1 renal 95.2% | A498 renal 118% | CCRF-CEM leukemia 113% | MOLT-4 leukemia 77.4%

CN(CCn1sc(=O)n(Cc2ccccc2)c1=O)Cc1ccc2c(Cl)cc(Cl)c(O)c2n1
inactive: HCT-15 colon 16.3% | HT29 colon 39.9% | SNB-75 CNS 74.6% | SNB-19 CNS 39.7% | U251 CNS 27% | PC-3 prostate 35.5% | SK-MEL-5 melanoma 59.5% | UACC-62 melanoma 29.8% | LOX IMVI melanoma 30.7% | SK-MEL-28 melanoma 59.8% | SK-MEL-2 melanoma 66.9% | EKVX NSCLC 35.9% | SN12C renal 34.7% | TK-10 renal 63.7% | ACHN renal 27.8% | CAKI-1 renal 46.4% | A498 renal 68.4% | CCRF-CEM leukemia 27.6% | MOLT-4 leukemia 27.7%
active: UO-31 renal -11.7%

CC(=O)n1nc(C(=O)OC(C)C)c2cc(C)c(C)cc21
inactive: HCT-15 colon 90.9% | HT29 colon 97.8% | SNB-75 CNS 80.7% | SNB-19 CNS 98.5% | U251 CNS 86.3% | PC-3 prostate 74.2% | SK-MEL-5 melanoma 92% | UACC-62 melanoma 97.6% | LOX IMVI melanoma 97% | SK-MEL-28 melanoma 114% | SK-MEL-2 melanoma 106% | EKVX NSCLC 99% | SN12C renal 105% | UO-31 renal 94.4% | TK-10 renal 98.6% | ACHN renal 101% | CAKI-1 renal 99.3% | A498 renal 104% | CCRF-CEM leukemia 84.7% | MOLT-4 leukemia 84.8%

O=C(c1ccc(Cl)cc1)N1CCN(c2ccnc3cc(Cl)ccc23)CC1
inactive: HCT-15 colon 95.5% | HT29 colon 81.7% | SNB-75 CNS 110% | SNB-19 CNS 84.2% | U251 CNS 78.7% | PC-3 prostate 80% | SK-MEL-5 melanoma 90.8% | UACC-62 melanoma 71.5% | LOX IMVI melanoma 103% | SK-MEL-28 melanoma 99.6% | SK-MEL-2 melanoma 88.9% | EKVX NSCLC 96.4% | SN12C renal 91.2% | UO-31 renal 58% | TK-10 renal 108% | ACHN renal 85.8% | CAKI-1 renal 85.7% | A498 renal 55.6% | CCRF-CEM leukemia 90.9% | MOLT-4 leukemia 87.1%

CCN(CC)c1ccc(/C=C/C(=O)c2ccc(Nc3nc(Nc4ccccc4)nc(Nc4ccccc4)n3)cc2)cc1
inactive: HCT-15 colon 32.4% | HT29 colon 49.8% | SNB-75 CNS 26.8% | SNB-19 CNS 67.5% | U251 CNS 43.4% | PC-3 prostate 34.1% | SK-MEL-5 melanoma 40.7% | UACC-62 melanoma 54.8% | LOX IMVI melanoma 40.3% | SK-MEL-28 melanoma 65.6% | SK-MEL-2 melanoma 27.9% | EKVX NSCLC 31.5% | SN12C renal 74% | UO-31 renal 23.9% | TK-10 renal 59.3% | ACHN renal 49.1% | CAKI-1 renal 44% | A498 renal 30.3% | MOLT-4 leukemia 22.6%
active: CCRF-CEM leukemia 5.63%
